Only a selection was taken, and hits are over-represented in it overall.
miR122 inh = activators of miR-122 sensor in Huh7 cells. Huh7 psiCHECK-miR122 Renilla luciferase sensor, 48 h. activation, % at 12.5 µM. 340,000 compounds, 0.14% hits;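 active = mean activation of 30% or more, with every replicate also reaching 30%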;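 note: 0% = median of neutral control wells and 100% = median of positive control wells; higher luciferase signal means stronger suppression of miR-122 activity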
Numbers without * were called inactive.

SMILES | miR122 inh
C[C@H]1CN([C@@H](C)CO)C(=O)c2cc(/C=C/c3ccccc3)cnc2O[C@H]1CN(C)C(=O)C1CCOCC1 | -9
C[C@H](CO)N1C[C@H](C)[C@H](CN(C)C(=O)Nc2ccc3c(c2)OCO3)Oc2cc(C#Cc3ccccc3)ccc2S1(=O)=O | 2
CN1C(=O)c2cc(NC(=O)Cc3cccs3)ccc2OC[C@@H]2O[C@@H](CC(=O)NCC3CCCCC3)CC[C@@H]21 | -196
C[C@@H]1CN([C@@H](C)CO)C(=O)c2cc(-c3cncnc3)cnc2O[C@H]1CN(C)Cc1ccc(F)cc1 | 5
CO[C@@H]1CN(C)C(=O)c2ccc(NC(=O)c3ccc(Oc4ccccc4)cc3)cc2OC[C@H](C)NC[C@@H]1C | 37*
CN1C(=O)c2cc(NC(=O)NC3CCCC3)ccc2OC[C@H]2O[C@@H](CC(=O)O)CC[C@H]21 | -138
C/C=C/c1ccc2c(c1)O[C@H](CN(C)C(=O)c1cccnc1)[C@H](C)CN([C@H](C)CO)S2(=O)=O | -5
C[C@H]1CN([C@@H](C)CO)C(=O)c2cccc(NC(=O)NC3CCCCC3)c2O[C@@H]1CN(C)Cc1ccc(C(F)(F)F)cc1 | -121
C/C=C/c1cnc2c(c1)C(=O)N([C@@H](C)CO)C[C@H](C)[C@H](CN(C)C(=O)Cc1cccnc1)O2 | -1
COc1ccc(CN(C)C[C@@H]2OCCCC[C@H](C)Oc3ccc(NC(=O)Nc4ccc(C(F)(F)F)cc4)cc3C(=O)N([C@H](C)CO)C[C@H]2C)cc1 | 32*
COc1cccc(CNC(=O)C[C@@H]2CC[C@H]3[C@H](COc4ccc(NC(C)=O)cc4C(=O)N3C)O2)c1 | 37*
CCS(=O)(=O)Nc1ccc2c(c1)C(=O)N(C)C[C@@H](OC)[C@H](C)CN(Cc1cccnc1)[C@H](C)CO2 | 0
N#CC1=C(N)Oc2c(ccc3cccnc23)C1c1ccccc1 (stereo not drawn) | 64*
COc1ccc(NC(=O)N(C)C[C@@H]2Oc3ncc(C4=CCCC4)cc3C(=O)N([C@@H](C)CO)C[C@@H]2C)cc1 | 2
C[C@@H]1CN([C@@H](C)CO)C(=O)c2cc(/C=C/c3ccccc3)cnc2O[C@H]1CN(C)C(=O)c1cccc(F)c1 | 5
CCCNC(=O)N(C)C[C@@H]1Oc2cc(C#CC(C)C)ccc2S(=O)(=O)N([C@H](C)CO)C[C@H]1C | -10
COCC(=O)Nc1ccc2c(c1)C(=O)N(C)[C@@H]1CC[C@H](CC(=O)N3CCc4ccccc4C3)O[C@H]1CO2 | 37*
C[C@H](CO)N1C[C@H](C)[C@@H](CN(C)S(=O)(=O)c2ccccc2F)Oc2cc(C#Cc3ccccc3)ccc2S1(=O)=O | -34
CC(C)CC#Cc1ccc2c(c1)O[C@@H](CN(C)C(=O)C1CCOCC1)[C@@H](C)CN([C@@H](C)CO)S2(=O)=O | -29
C[C@H](O)C#Cc1ccc2c(c1)O[C@H](CN(C)CC1CCOCC1)[C@@H](C)CN([C@H](C)CO)S2(=O)=O | -17
COCC(=O)N(C)C[C@@H]1Oc2cc(C#CC3CC3)ccc2S(=O)(=O)N([C@@H](C)CO)C[C@@H]1C | 2
CCC(=O)N(C)C[C@H]1Oc2ncc(C#CC3(O)CCCC3)cc2C(=O)N([C@H](C)CO)C[C@H]1C | 3
C[C@H](CO)N1C[C@H](C)[C@@H](CN(C)C(=O)Nc2ccc(F)cc2)Oc2ncc(-c3cccnc3)cc2C1=O | 0
C[C@@H]1CN([C@@H](C)CO)S(=O)(=O)c2ccc(C#Cc3ccccc3F)cc2O[C@@H]1CN(C)C(=O)Cc1ccccc1 | 7
CCCc1ccc(S(=O)(=O)NCCc2ccncc2)cc1 | 36*
SMILES | miR122 inh
COc1cccc(C(=O)Nc2ccc(C(=O)O)cc2)c1 | -113
Cc1cccc(S(=O)(=O)C(C#N)c2nc3ccccc3nc2N2CCCC2)c1 (stereo not drawn) | -119
C/C=C/c1ccc2c(c1)O[C@H](CN(C)C(=O)Cc1cccnc1)[C@H](C)CN([C@H](C)CO)S2(=O)=O | 43*
COc1ccc(C(=O)Nc2ccc3c(c2)OC[C@@H](C)N(C)C[C@@H](C)[C@H](OC)CN(C)C3=O)cc1 | -5
CCC(=O)N1C[C@@H](C)[C@@H](OC)CN(C)C(=O)c2ccc(NS(C)(=O)=O)cc2OC[C@H]1C | -2
C[C@H]1CN([C@@H](C)CO)C(=O)c2cc(C#Cc3ccccn3)cnc2O[C@H]1CN(C)C(=O)CCN1CCCCC1 | 2
C[C@@H]1CN([C@H](C)CO)C(=O)c2cc(C#CC3(O)CCCC3)cnc2O[C@H]1CN(C)S(=O)(=O)c1cccc(F)c1 | 6
Cc1cc(C)c(C)c(S(=O)(=O)NCc2ccncc2)c1C | -122
COCC(=O)N(C)C[C@H]1Oc2cc(-c3cncnc3)ccc2S(=O)(=O)N([C@@H](C)CO)C[C@@H]1C | -3
COc1ccc(C#Cc2ccc3c(c2)O[C@@H](CN(C)C)[C@@H](C)CN([C@H](C)CO)S3(=O)=O)cc1 | 3
CCC(=O)N(C)C[C@H]1Oc2ncc(C#Cc3ccc(OC)cc3)cc2C(=O)N([C@H](C)CO)C[C@@H]1C | 9
C[C@@H]1CN([C@H](C)CO)C(=O)c2cc(C#CCc3ccccc3)cnc2O[C@@H]1CN(C)Cc1ccccn1 | 7
C[C@H](CO)N1C[C@H](C)[C@@H](CN(C)C(=O)Cc2ccncc2)Oc2cc(-c3cncnc3)ccc2S1(=O)=O | 1
CCC(=O)N(C)C[C@@H]1Oc2ncc(C#Cc3ccccc3OC)cc2C(=O)N([C@H](C)CO)C[C@H]1C | 6
CO[C@H]1CN(C)C(=O)c2cc(NC(=O)c3ccc(F)cc3)ccc2OC[C@H](C)N(C)C[C@H]1C | 1
CC(=O)N(C)C[C@@H]1Oc2cc(C#CC3(O)CCCC3)ccc2S(=O)(=O)N([C@@H](C)CO)C[C@@H]1C | 10
CC(C)Oc1ccc(CNCCC2(C(C)C)CCOC(C)(C)C2)cc1 (stereo not drawn) | 71*
COc1ccc(S(=O)(=O)N(C)C[C@@H]2Oc3cc(-c4ccccc4OC)ccc3S(=O)(=O)N([C@@H](C)CO)C[C@@H]2C)cc1 | 1
C[C@@H](O)C#Cc1ccc2c(c1)O[C@H](CN(C)C(=O)Cc1ccccn1)[C@@H](C)CN([C@@H](C)CO)S2(=O)=O | -4
